# In PubChem BioAssay AID1159580 (chemical genetic matrix, 2015):
# Hit rate of the full screen: of about 5,500 compounds, about 2,000 (36%) were called active. About 18% were inconclusive and are not listed. Some of the results follow. Unmarked numbers belong to inactive results. No stated cut-off is given here; in the data, active means normalized growth mostly below about 0.91 (no sharp cut-off); inconclusive means no clear call, values can overlap the other calls; inactive means mostly above about 0.92.
# Test: chemical genetic growth profiling, strain panel (AID 1159580);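 further: tested at 20 µM; growth read once vehicle control cultures reached saturation at 30 °C; 1 = growth at the plate median or of vehicle wells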
# Conditions: growth OD
# [1] = S. cerevisiae deletion strains, locus YAL013W, strain DEP1, stronger effect = lower value
# [2] = S. cerevisiae deletion strains, locus YBR229C, strain ROT2, stronger effect = lower value
# [3] = S. cerevisiae deletion strains, locus YCL061C, strain MRC1, stronger effect = lower value
# [4] = S. cerevisiae deletion strains, locus YDL101C, strain DUN1, stronger effect = lower value
# [5] = S. cerevisiae deletion strains, locus YDR150W, strain NUM1, stronger effect = lower value
# [6] = S. cerevisiae deletion strains, locus YEL061C, strain CIN8, stronger effect = lower value
# [7] = S. cerevisiae deletion strains, locus YGR078C, strain PAC10, stronger effect = lower value
# [8] = S. cerevisiae deletion strains, locus YHR030C, strain SLT2, stronger effect = lower value
# [9] = S. cerevisiae deletion strains, locus YHR087W, strain rtc3, stronger effect = lower value
# [10] = S. cerevisiae deletion strains, locus YJL187C, strain SWE1, stronger effect = lower value
# [11] = S. cerevisiae deletion strains, locus YJR043C, strain POL32, stronger effect = lower value
# [12] = S. cerevisiae deletion strains, locus YJR075W, strain HOC1, stronger effect = lower value
# [13] = S. cerevisiae deletion strains, locus YLR039C, strain RIC1, stronger effect = lower value
# [14] = S. cerevisiae deletion strains, locus YLR058C, strain SHM2 (second series), stronger effect = lower value
# [15] = S. cerevisiae deletion strains, locus YLR085C, strain ARP6, stronger effect = lower value
# [16] = S. cerevisiae deletion strains, locus YLR262C, strain YPT6, stronger effect = lower value
# [17] = S. cerevisiae deletion strains, locus YML094W, strain GIM5, stronger effect = lower value
# [18] = S. cerevisiae deletion strains, locus YMR219W, strain ESC1, stronger effect = lower value
# [19] = S. cerevisiae deletion strains, locus YMR263W, strain SAP30, stronger effect = lower value
# [20] = S. cerevisiae deletion strains, locus YNL128W, strain TEP1, stronger effect = lower value
# [21] = S. cerevisiae deletion strains, locus YNL153C, strain GIM3, stronger effect = lower value
# [22] = S. cerevisiae deletion strains, locus YNL298W, strain CLA4 (second series), stronger effect = lower value
# [23] = S. cerevisiae deletion strains, locus YNL322C, strain KRE1, stronger effect = lower value
# [24] = S. cerevisiae deletion strains, locus YNR030W, strain Alg12, stronger effect = lower value
# [25] = S. cerevisiae deletion strains, locus YOL006C, strain TOP1, stronger effect = lower value
# [26] = S. cerevisiae deletion strains, locus YPL055C, strain LGE1, stronger effect = lower value
# [27] = S. cerevisiae deletion strains, locus YPL241C, strain CIN2, stronger effect = lower value
# [28] = S. cerevisiae deletion strains, locus YPR135W, strain CTF4, stronger effect = lower value
# [29] = S. cerevisiae strains, strain wild type, stronger effect = lower value
compound,measurement,setting,value
CCOC(=O)Cn1c(=O)c(C#N)cn(C(C)C)c1=O,normalized growth,[1],1.01
same,normalized growth,[2],1.01
same,normalized growth,[3],0.993
same,normalized growth,[4],1.02
same,normalized growth,"S. cerevisiae deletion strains, locus YDL134C, strain PPH21, stronger effect = lower value",1.01
same,normalized growth,[5],1.02
same,normalized growth,[6],0.988
same,normalized growth,[7],1.01
same,normalized growth,[8],1.03
same,normalized growth,[9],1
same,normalized growth,[10],1
same,normalized growth,[11],0.998
same,normalized growth,[12],1.02
same,normalized growth,[13],1.02
same,normalized growth,[14],1.01
same,normalized growth,[15],0.976
same,normalized growth,[16],1.01
same,normalized growth,[17],1
same,normalized growth,[18],1.01
same,normalized growth,[19],1
same,normalized growth,[20],0.98
same,normalized growth,[21],1
same,normalized growth,[22],1.04
same,normalized growth,[23],1.01
same,normalized growth,[24],1.02
same,normalized growth,[25],1.03
same,normalized growth,[26],0.984
same,normalized growth,[27],1.02
same,normalized growth,[28],1.02
same,normalized growth,[29],1.01
CC(C)n1cc(C#N)c(=O)n(Cc2ccccc2)c1=O,normalized growth,[1],0.992
same,normalized growth,[2],0.994
same,normalized growth,[3],0.991
same,normalized growth,[4],1.02
same,normalized growth,[5],0.923
same,normalized growth,[6],1
same,normalized growth,[7],0.991
same,normalized growth,[8],0.983
same,normalized growth,[9],0.989
same,normalized growth,[10],0.977
same,normalized growth,[12],0.999
same,normalized growth,[13],1.01
same,normalized growth,[14],1
same,normalized growth,[15],0.999
same,normalized growth,[16],1.04
same,normalized growth,[17],0.988
same,normalized growth,[18],1
same,normalized growth,[19],0.967
same,normalized growth,[20],0.994
same,normalized growth,[21],0.984
same,normalized growth,[22],1.05
same,normalized growth,[23],0.996
same,normalized growth,[24],1.01
same,normalized growth,[26],0.979
same,normalized growth,[27],1
same,normalized growth,[28],0.994
same,normalized growth,[29],1.01
CCCn1c(=O)c(C#N)cn(-c2ccc(Cl)cc2)c1=O,normalized growth,[1],1.01
same,normalized growth,[2],0.986
same,normalized growth,[3],1.01
same,normalized growth,[4],0.991
same,normalized growth,[5],1.02
same,normalized growth,[6],0.97
same,normalized growth,[7],0.996
same,normalized growth,"S. cerevisiae deletion strains, locus YGR229C, strain SMI1, stronger effect = lower value",0.997
same,normalized growth,[8],0.937
same,normalized growth,[9],0.977
same,normalized growth,[10],0.93 (active)
same,normalized growth,[11],1.02
same,normalized growth,[12],1.01
same,normalized growth,[13],0.759 (active)
same,normalized growth,[14],0.986
same,normalized growth,[15],0.893
same,normalized growth,[16],0.821
same,normalized growth,[17],0.963
same,normalized growth,[18],0.99
same,normalized growth,[19],1
same,normalized growth,[21],1
same,normalized growth,[22],0.961
same,normalized growth,[23],0.979
same,normalized growth,[24],0.99
same,normalized growth,[25],0.924
same,normalized growth,[26],1.04
same,normalized growth,[27],0.982
same,normalized growth,[28],1.03
